Laboratory results from PubChem BioAssay AID1347047 (National Center for Advancing Translational Sciences (NCATS), 2019).
Screen size: about 1,400 compounds; about 10 (0.7%) were called active. Inconclusive results (about 2%) are left out. The call rests on the fitted dose curve; in most records, active means well fitted inhibition curve with a large enough effect; inconclusive means small, poorly fitted or top-dose-only effect; inactive means flat fitted curve, though single readings scatter. The entries come from a sample that favours actives as a whole. Where a call stands in place of a potency, no number is given.

Target: Luciferin 4-monooxygenase (Photinus pyralis) (UniProt P08659)
Assay: Natriuretic polypeptide receptor (hNpr1) antagonism - Confirmation firefly luciferase (FLuc) inhibition counterscreen
Conditions: purified FLuc enzyme, luminescence, Km substrate; series mostly up to 57.6 µM
Excerpt: Firefly (Photinus pyralis) luciferase (FLuc) is one of the more frequently used transcriptional reporter genes, and it has also been developed as a cellular sensor for cyclic nucleotides. (Fan F & Wood KV, 2007; Fan F et al., 2008) However, a significant number of compounds that populate chemical libraries have been identified as FLuc ligands which can be mistaken for modulators of the intended targeted pathways, receptors or enzymes. (Auld, DS et al. 2008; Thorne, N et al. 2012) Therefore, the FLuc enzyme assay conducted at sensitive Km level substrate conditions is used to counter-screen for potential FLuc ligands. Auld DS, Thorne N, Nguyen DT & Inglese J A specific mechanism for nonspecific activation in reporter-gene assays. ACS Chem Biol. 2008, 3: 463-470. DOI: 10.1021/cb8000793 Fan F, Binkowski BF, Butler BL, Stecha PF, Lewis MK, Wood KV. Novel genetically encoded biosensors using firefly luciferase. ACS Chem Biol. 2008, 3: 346-351. DOI: 10.1021/cb8000414 Fan F and Wood KV. Bioluminescent assays for high-throughput screening. Assay Drug Dev Technol. 2007, 5: 127-136. […] Chemistry & Biology, 2012, 19: 1060-1072. DOI.org/10.1016/j.chembiol.2012.07.015
PROTOCOL TABLE (as described by Inglese J, Shamu CE and Guy RK. 2007) SEQUENCE No. (e.g., 1, 2, 3, etc.); PARAMETER (e.g., Cells, Incubation, Reagent, etc.); VALUE and DESCRIPTION. FLUC KM ENZYME COUNTERSCREEN (Thorne, N.T. et al. 2012) 1. Reagent. Add 3 uL of D-luciferin substrate buffer per well into Greiner 1536-well white/solid bottom high base, medium bind plates. 2. Compounds. Library compounds and PTC124 control added at 23nL per well, transferred by Pin Tool. 3. Incubation. Incubate plates at room temperature for […], protect from light. 4. Reagent. Add 1uL of P. pyralis luciferase (FLuc) per well of Greiner 1536-well plates. 5. Incubation. Incubate plates at room temperature for 10 min., protect from light. 6. Detector. FLuc luminescence measured using CCD-based camera (Viewlux). NOTES (numbers refer to Sequence numbers above) 1. Substrate buffer: 10 uM D-luciferin final concentration in 50 mM Tris-Acetate, pH 7.6, 10 mM Mg-Acetate, 10 uM ATP, 0.01% Tween-20, and 0.05% BSA buffer added at 3uL/well to 13 x Greiner 1536-well white/solid bottom high base, medium bind plates. 2. PTC124 stock solution prepared (10 mM in DMSO; Auld D.S. et al. 2010). Working dilution for dispense = 10 mM stock dilution (57.5 uM final concentration; 16-pt 1:3 titration in duplicate = final concentration range of 57.5 uM - 4 pM). 23nL of library compounds, PTC124 control or DMSO vehicle control transferred to the 13 substrate-containing Greiner white/solid bottom high base, medium bind plates in 11 interplate 1:3 titrations (see Yasgar, A. et al. 2008) with Pintool. 3. Substrate incubated for 30-50 min. at ambient temperature protected from light with metal lid. 4. Enzyme solution: 10 nM P. pyralis luciferase (FLuc) final concentration in 50 mM Tris-Acetate, pH 7.6 added at 1uL to 13 x Greiner 1536-well white/solid bottom high base, medium bind plates. 5. Substrate and enzyme incubated with test library compounds and controls for 10 min. at ambient temperature protected from light with metal lid. 6. Read final Luminescence on the ViewLux. [Exposure = 30 s.; Gain = High; Speed = Slow; and Binning = 2X.] REFERENCES: Auld DS, Lovell S, Thorne N, Lea WA, Maloney DJ, Shen M, Rai G, Battaile KP, Thomas CJ, Simeonov A, Hanzlik RP and Inglese J. Molecular basis for the high-affinity binding and stabilization of firefly luciferase by PTC124. […] Chemistry & Biology, 2012, 19: 1060-1072. doi.org/10.1016/j.chembiol.2012.07.015 Yasgar A, Shinn P, Jadhav A, Auld DS, Michael S, Zheng W, Austin CP, Inglese J and Simeonov A, Compound Management for Quantitative High-Throughput Screening. J. Assoc. Lab. Auto., 2008, 13: 79-89. doi: 10.1016/j.jala.2007.12.004
Potency means the concentration at half of the fitted maximal effect.

Sequence of Luciferin 4-monooxygenase (Photinus pyralis) (P08659 whole entry, looked up): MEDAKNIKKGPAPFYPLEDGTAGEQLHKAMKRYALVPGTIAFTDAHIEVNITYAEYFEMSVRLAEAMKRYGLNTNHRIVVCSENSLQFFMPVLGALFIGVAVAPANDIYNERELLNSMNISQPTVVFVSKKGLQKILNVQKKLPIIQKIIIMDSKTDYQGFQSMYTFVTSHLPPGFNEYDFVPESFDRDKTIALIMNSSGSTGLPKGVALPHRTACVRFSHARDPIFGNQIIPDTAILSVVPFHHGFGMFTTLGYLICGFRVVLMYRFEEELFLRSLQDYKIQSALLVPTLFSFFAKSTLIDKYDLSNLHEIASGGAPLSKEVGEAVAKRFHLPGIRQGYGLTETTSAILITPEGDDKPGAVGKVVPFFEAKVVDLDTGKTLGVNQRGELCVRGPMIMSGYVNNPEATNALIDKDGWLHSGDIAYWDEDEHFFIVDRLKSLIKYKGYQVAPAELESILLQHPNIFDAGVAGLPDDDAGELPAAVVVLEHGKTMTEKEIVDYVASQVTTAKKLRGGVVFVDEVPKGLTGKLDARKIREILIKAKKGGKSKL

SMILES | Potency
CC1=NS(=O)(=O)N(C)C=C1C(=O)OCc1nc(-c2ccc(C)cc2)no1 | inactive
Fc1ccc(CNC[C@H]2Cn3c(-c4ccc5c(c4)OCCO5)cnc3CO2)cc1 | inactive
COc1cccc(-c2noc(CC3CCN(C(=O)c4ccc(F)cc4)CC3)n2)c1 | inactive
O=C(NCC1CC1)c1nc2c(o1)CCN(Cc1cccc(F)c1F)CC2 | inactive
Cc1ccc(C)c(C(=O)N2CCC3(CC2)N=C(c2ccc(Cl)cc2)NO3)c1 | inactive
COc1ccc(C(=O)N2CCC(n3cc(-c4nc(C(C)C)no4)nn3)CC2)cc1F | inactive
O=C(NCc1nnc2cc(-c3nc(C4CC4)no3)ccn12)c1ccc(F)cc1Cl | inactive
COc1ccc(CN2C(=O)CO[C@H]3CN(Cc4ccc5c(c4)OCO5)C[C@H]32)cc1 | inactive
Cc1noc(C)c1-c1cc(-c2ccccc2Oc2ccccc2)cn2cncc12 | inactive
COc1ccc(-c2noc(CC3CCN(C(=O)Cc4ccc(OC)c(OC)c4)CC3)n2)cc1 | inactive
COc1cccc(C2C(C(=O)Nc3ccccc3)=C(C)N=C3SC=C(CC(=O)NCC(C)C)N32)c1 (stereo not drawn) | inactive
Cc1noc(C)c1-c1cnc2[nH]cc(CC(=O)N3CCOCC3)c2c1 | inactive
O=[S+]1([O-])NCC2(CCCN(Cc3ccc(C(F)(F)F)cc3)C2)Oc2ncccc21 (stereo not drawn) | inactive
CN1CCN(C(=O)C(C)(C)Oc2nn(Cc3cccc(Cl)c3)c3ccccc23)CC1 | inactive
Cc1ccc2nc(C3CCCN(Cc4ccc(C#N)cc4)C3)[nH]c(=O)c2c1 (stereo not drawn) | inactive
COc1ccc(C2Cn3nnc(C(=O)N4CCN(C(=O)c5cccc(Cl)c5)CC4)c3CO2)cc1 (stereo not drawn) | inactive
CCc1ccc(C(=O)N2CCN(c3cc(-c4ccc(F)cc4)[nH]n3)CC2)cc1 | inactive
CC1(C(=O)NCc2ccc3c(c2)OCO3)CCc2cnc(NCc3ccccc3)nc21 (stereo not drawn) | inactive
Cc1ccc(C(=O)N2CCN(c3cc(-c4ccc(Cl)cc4)[nH]n3)CC2)c(C)c1 | inactive
CC(C)c1cc(C(=O)N2CCC(n3cc(-c4ccccn4)nn3)CC2)n(C)n1 | inactive
COc1ccc(-c2noc(CC3CCN(C(=O)Cc4ccccc4)CC3)n2)cc1 | inactive
O=C(CCC1CCN(C(=O)c2ccccc2F)CC1)Nc1cccc(Cl)c1 | inactive
COc1cccc(NC(=O)Cn2c(N(C)Cc3ccccc3)nc(C)cc2=O)c1 | inactive
O=C1c2cnc(-c3ccc(Cl)cc3)nc2OCCN1Cc1ccccc1 | 2500 nM (active)
Cc1cccc(-c2cccc(CN)c2)c1 | inactive

SMILES | Potency
Cc1nn2c(c1-c1ccnn1C(C)C)N(CC1CCOCC1)CCC2 | inactive
Cc1nc(-c2ccncc2)ncc1C(C)Nc1ncnc(C)c1C (stereo not drawn) | inactive
COc1cccc(C2Cn3nnc(-c4nc(-c5ccccc5)no4)c3CO2)c1 (stereo not drawn) | inactive
COc1ccc(CCNC(=O)c2noc(-c3ccc(C)cc3)n2)cc1OC | inactive
O=C1NCN(Cc2ccc(Cl)cc2)C12CCN(Cc1ccccc1)CC2 | inactive
COc1ccc(CC(=O)N2CCC(Cc3nc(-c4ccccc4)no3)CC2)cc1OC | inactive
c1ccc(CO[C@@H]2CO[C@H]3[C@@H]2OC[C@@H]3n2nnnc2SCc2ccco2)cc1 | inactive
O=c1[nH]c(C2CCCN(Cc3ccccn3)C2)nn1-c1ccc(Cl)cc1 (stereo not drawn) | inactive
CN(C)CCNC(=O)C(C)(C)Oc1nn(Cc2cccc(Cl)c2)c2ccccc12 | inactive
OC1(Cc2cc(-c3ccccc3)no2)CCN(c2ncncn2)CC1 | inactive
O=C(c1cc(F)ccc1Cl)N1CCN(c2cc(-c3ccc(F)cc3)[nH]n2)CC1 | inactive
O=C(c1ccc(F)cc1F)N1CCN(c2cc(-c3ccc(Cl)cc3)[nH]n2)CC1 | inactive
COc1ccc(OCC2(C)COc3ccc(C(=O)Nc4cccnc4)cc3N2)cc1 (stereo not drawn) | inactive
CN(Cc1csc(-c2ccccc2)n1)c1cc(C2CC(O)C2)nc(N)n1 (stereo not drawn) | inactive
C1CCC(COCCc2noc(C3CNC3)n2)C1 | inactive
Cc1cccc(C(=O)N2CCC(Oc3ccc(-c4noc(C(C)C)n4)cc3)C2)c1 (stereo not drawn) | inactive
O=C(c1ccccn1)N1CC(Oc2ccc(-c3noc(C4CC4)n3)cc2)C1 | inactive
Cc1cccc(CN2CCc3nc(C(=O)Nc4ccc(Cl)cc4)oc3CC2)c1 | inactive
Cc1ccc2c(c1)nc1n2[C@@H](CNS(=O)(=O)c2ccccc2)COC1 | inactive
O=C(c1ccccc1)N1CCNc2cnc(Nc3cccc(C(F)(F)F)c3)nc2C1 | inactive
COc1ccc(-c2noc(CC3CCN(C(=O)Cc4ccc(C)cc4)CC3)n2)cc1 | inactive
COc1ccc(C2Cn3nnc(C(=O)N4CCN(C(=O)c5ccc(C)cc5C)CC4)c3CO2)cc1 (stereo not drawn) | inactive
O=C(c1ccc(F)cc1Cl)N1CCC(n2cc(-c3nc(-c4ccccc4)no3)nn2)C1 (stereo not drawn) | inactive
COc1cccc(CNC(=O)Cn2c(N(C)Cc3ccccc3)nc(C)cc2=O)c1OC | inactive
Cc1c[nH]c(CN2CCCC(CCc3ccc(F)cc3F)C2)c(C)c1=O (stereo not drawn) | inactive

SMILES | Potency
O=C(c1cccc(F)c1)N1CCOC[C@H](Oc2ccc(C(F)(F)F)cc2)C1 | inactive
COc1ccc(C(CC(=O)N(C)Cc2cc(C3CC3)n[nH]2)c2ccccc2)cc1 (stereo not drawn) | inactive
Cc1nn2c(c1-c1ccccc1-c1ccccc1)N(CC1CC1)CCC2 | inactive
Cc1cc(CNC(=O)c2ccc(-c3ccccc3Cl)o2)n(C)n1 | inactive
O=C1Nc2ccccc2CN(Cc2ccccc2)C12CCNCC2 | inactive
CC(C)c1nncn1C1CCN(S(=O)(=O)c2cccc(Br)c2)CC1 | inactive
Cc1ccc(OCc2nc(C3CCN(C(=O)CCc4nc5ccc(Cl)cc5[nH]4)CC3)no2)cc1 | inactive
COC(=O)C1=C(C)N=C2SC=C(CC(=O)NCCC(C)C)N2C1c1ccccc1Cl (stereo not drawn) | inactive
COc1ccc(S(=O)(=O)N2CCc3c(C(=O)NCCc4ccccn4)cccc32)cc1 | inactive
CC1=NS(=O)(=O)N(C)C=C1C(=O)OCc1noc(-c2ccco2)n1 | inactive
O=C(N1CCN(c2cc(-c3ccc(Cl)cc3)[nH]n2)CC1)C1(c2ccccc2)CC1 | inactive
CC1(CCCCc2ccccc2)COc2ccc(C(=O)N3CC[S+](=O)([O-])CC3)cc2N1 (stereo not drawn) | inactive
CC(C)c1noc(-c2cn(C3CCN(C(=O)c4ccc(N(C)C)cc4)C3)nn2)n1 (stereo not drawn) | inactive
Cc1cc(N2CCCC(Cn3cc(Cc4ccccc4)nn3)C2)nc(N)n1 (stereo not drawn) | inactive
CCN(CCCNC(=O)c1nnn2cc(-c3ccccc3)[nH]c(=O)c12)c1ccccc1 | inactive
COC(=O)c1cccc(NC(=O)CCNc2c(C)nc3cnccn23)c1 | inactive
COc1ccc(-c2noc(CC3CCN(C(=O)CC4CCCCC4)CC3)n2)cc1 | inactive
Cc1cccc(C(=O)N2CCC3(CC2)CC(N(Cc2ccc(F)cc2)C2CC2)CCO3)c1 (stereo not drawn) | inactive
COc1ccccc1Nc1cnc2ccc(N(C)Cc3cccnc3)nn12 | inactive
O=C(c1ccc2cc[nH]c2c1)N1CCC2(CC1)N=C(c1ccc(Cl)cc1)NO2 | inactive
CC(=O)N1CCC(NC[C@H]2O[C@H](Cc3cc(-c4cccc(O)c4)on3)CC[C@@H]2O)CC1 | inactive
O=C(c1ccccc1)N1CCC(C(=O)N2CCC(Cc3nc(-c4ccc(F)cc4)no3)CC2)CC1 | inactive
N#Cc1cccc(CN2CCC(C3=NC(O)c4cc(F)ccc4N3)CC2)c1 (stereo not drawn) | inactive
